From PubChem BioAssay
Most compounds without a hit are left out; they make up all but 4.6% or so of the library.
HIF-2a inh = HIF-2a reporter inhibitors, primary screen, luminescence, 786-0 RCC cells. hit rate 0.72% among 360,000. 786-0 RCC cells HIF-2a reporter, luciferase luminescence, overnight. inhibition, % at 18.8 µM;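 active means inhibition of the luminescence signal of 40% or more relative to plate controls, in a single-dose primary screen at 18.75 µM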
ABHD5-PLIN5 inh = ABHD5-PLIN5 interaction inhibitors, primary screen, cell lysate, split luciferase complementation, luminescence; Perilipin-5 (Homo sapiens) + 1-acylglycerol-3-phosphate O-acyltransferase ABHD5 (Homo …; Split G. princeps luciferase complementation, 4 h; inhibition, % at 4 µM; hit rate 0.78% among 360,000; AID 602281, 2012;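 active means inhibition above the mean inhibition across every tested compound plus 3 SD, cut at about 22% in these data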;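 further: 0% = DMSO only wells and the 100% control is not disclosed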
Target sequence (Q00G26 whole entry, looked up): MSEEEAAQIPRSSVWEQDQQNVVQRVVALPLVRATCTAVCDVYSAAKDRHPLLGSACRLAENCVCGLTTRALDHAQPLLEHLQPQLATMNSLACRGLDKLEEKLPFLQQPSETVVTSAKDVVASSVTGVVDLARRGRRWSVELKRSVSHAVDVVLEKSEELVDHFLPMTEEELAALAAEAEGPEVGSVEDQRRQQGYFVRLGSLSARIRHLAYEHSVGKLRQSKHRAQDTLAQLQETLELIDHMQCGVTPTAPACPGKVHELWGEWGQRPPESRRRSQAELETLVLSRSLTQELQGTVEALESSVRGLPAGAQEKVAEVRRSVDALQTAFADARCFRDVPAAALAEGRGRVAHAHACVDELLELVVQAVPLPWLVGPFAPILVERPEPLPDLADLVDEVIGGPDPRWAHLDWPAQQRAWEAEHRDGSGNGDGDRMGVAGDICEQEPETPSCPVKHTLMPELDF
Target sequence (Q8WTS1 whole entry, looked up): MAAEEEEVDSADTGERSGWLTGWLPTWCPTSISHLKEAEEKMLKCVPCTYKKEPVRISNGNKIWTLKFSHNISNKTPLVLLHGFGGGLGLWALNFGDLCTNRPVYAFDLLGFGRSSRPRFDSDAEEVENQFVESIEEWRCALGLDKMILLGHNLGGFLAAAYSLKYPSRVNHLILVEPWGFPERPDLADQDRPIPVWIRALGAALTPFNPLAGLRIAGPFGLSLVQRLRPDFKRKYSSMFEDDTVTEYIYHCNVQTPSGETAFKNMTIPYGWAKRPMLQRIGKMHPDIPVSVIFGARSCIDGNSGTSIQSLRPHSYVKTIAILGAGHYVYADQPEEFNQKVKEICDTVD
KKLEB cytotox = cytotoxicity in KKLEB CF airway cells, primary screen, cytotoxicity control for CF NF-kB inhibitor project, cell-based, uHTS, fluorescence assay plates. KKLEB CF airway cells viability, ATPlite luminescence, overnight; stronger effect = lower value; cells stimulated with P. aeruginosa culture filtrate. activity change (cytotoxicity), % at 5 µM. hit rate 0.36% among 360,000;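 active means corrected activity change at or below -50% at 5 µM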
CF NFkB block = inhibitors of PAF-induced NF-kB signaling, primary screen, cell-based, GFP fluorescence, uHTS. KKLEB NF-kB-GFP reporter, GFP fluorescence overnight. inhibition, % at 5 µM. hit rate 0.86% among 360,000;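 active means at least 50% inhibition at 5 µM, scaled per plate between neutral and stimulator controls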;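 further: PAF is a Pseudomonas aeruginosa culture filtrate used as stimulus; plate controls were PAF-stimulated DMSO wells for no effect and unstimulated DMSO wells for full effect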
Mdm2-MdmX inh = inhibitors of human Mdm2-MdmX association, primary screen, cell-based, luminescence, split luciferase, SaOS-2, uHTS | Protein Mdm4 (Homo sapiens) + E3 ubiquitin-protein ligase Mdm2 (Homo sapiens), … | SaOS-2 split-luciferase Mdm2/MdmX complementation | inhibition, % at 8 µM | hit rate 3% among 330,000;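 active means inhibition of at least 50% at 8 µM in the primary screen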
Peg3 promoter = Peg3 promoter-driven luciferase inhibitors, primary screen, cell-based, HeLa, luciferase luminescence | hit rate 1.7% among 360,000 | HeLa PEG-Prom luciferase reporter, overnight | inhibition, % at 20 µM;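 active means inhibition of at least 50% at 20 µM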
Mdm2-MdmX conf = Mdm2-MdmX complex disruptors, retested hits, confirmation, luminescence, single concentration; shares compounds with Mdm2-MdmX inh; Mdm2-MdmX binding, luminescent assay; inhibition, % at 8 µM; hit rate 55% among 10,000; in the data active means inhibition above about 40%
Full FLuc ctr = full-length luciferase signal inhibition, confirmation, counter-screen for Mdm2/MdmX interaction inhibitor project, cell-based, single concentration, SaOS-2 | SaOS-2 full-length luciferase counterscreen, luminescence | hit rate 77% among 6,200 | shares compounds with Mdm2-MdmX inh | inhibition, % at 8 µM;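 active means mean inhibition at 8 µM reaching about 37%, which flags the compound as non-specific, limit read from the data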;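 further: p53-null SaOS-2 cells with luciferase driven by a doxycycline-inducible promoter; compound on cells about two nights before reading with doxycycline added after day one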
* = called active by the depositor; . = no result given; + = active, no number; ! = a repeat was not active.

SMILES | HIF-2a inh | ABHD5-PLIN5 inh | KKLEB cytotox | CF NFkB block | Mdm2-MdmX inh | Peg3 promoter | Mdm2-MdmX conf | Full FLuc ctr
Fc1ccc(-c2ccc3c(c2)C2CC3CCN2Cc2ccc3c(c2)OCO3)cc1 (configuration not stated) | -15.2 | 6.5 | 5.0 | -22.0 | . | -18.6 | . | .
O=C(Nc1nc(-c2cc(Cl)sc2Cl)cs1)c1ccc(Br)s1 | -53.0 | 2.4 | -20.9 | 46.1 | 79.6* | 1.3 | 7.1 | .
CC(C)CC(=O)Nc1ccc(C(=O)COC(=O)C2CC(=O)N(Cc3ccccc3)C2)cc1 (configuration not stated) | 8.5 | 1.9 | -2.3 | -3.0 | 29.2 | 4.8 | . | .
Cn1c(C(=O)NCc2ccccc2)cc2oc3ccccc3c21 | -330.3 | 1.6 | 3.2 | -20.6 | 88.5* | -207.9 | 86.8* | 32.1
COc1ccc(F)cc1CN1CCN(C(=O)c2ccc(S(=O)(=O)N3CCCCCC3)cc2)CC1 | 7.4 | 4.6 | -11.0 | 24.0 | . | 12.3 | . | .
COc1ccc(OC)c(NC(=O)COC(=O)c2c3c(nc4ccccc24)CCCC3)c1 | -8.6 | 10.9 | -47.5 | 37.0 | 84.6* | 78.2* | 63.3* | 56.7*
O=C(N/N=C/c1cc(Br)cc(Cl)c1O)c1ccc2c(c1)OCO2 | -7.6 | 2.2 | -12.3 | 11.0 | 50.3* | 54.8* | 59.3* | 53.4*
CCc1ccc(-c2cc3c(=O)n(CC(=O)NCCN4CCCCC4C)nc(C)n3n2)cc1 (configuration not stated) | -56.0 | 1.1 | -2.0 | 7.9 | 68.3* | -4.3 | 24.6 | .
CCC1Nc2ncnc(N3CCN(c4ccccc4)CC3)c2N(Cc2ccc(Br)cc2)C1=O (configuration not stated) | 15.6 | 9.3 | -10.3 | 12.5 | 52.7* | 25.1 | 13.3 | .
O=C(Nc1ccc2c(c1)OCCO2)c1cccc2nc3ccccc3nc12 | -71.3 | 3.5 | 0.6 | -33.7 | 77.6* | 42.3 | 57.2* | 27.6
O=C(CSc1nc2cc([N+](=O)[O-])ccc2n1-c1ccccc1)NCc1ccc2c(c1)OCO2 | 13.0 | 4.2 | -7.5 | -1.2 | 56.0* | 7.2 | 21.7 | .
C=CCNC(=O)C1CC(=O)N(c2ccc(OCC(=O)Nc3ccc(Cl)c(C(F)(F)F)c3)cc2)C1 (configuration not stated) | 8.5 | -1.8 | -7.8 | -3.1 | 78.3* | 28.1 | 11.9 | .
COc1ccc(N2N=NN(C(C)C)C2=C(Cl)c2nnnn2-c2ccc(OC)cc2)cc1 | -157.3 | -7.7 | 5.6 | -1.7 | . | -95.2 | . | .
CN(C)c1ncnc2c1ncn2C1CCCO1 (configuration not stated) | 5.9 | -1.7 | 5.0 | -6.2 | . | 11.2 | . | .
COc1ccc(-n2c(SCC(=O)Nc3ncc(Cl)cc3Cl)nc3ccccc32)cc1 | . | . | . | . | 90.7* | . | 74.2* | 29.2
COc1ccc(OCc2cc(=O)c3ccc4c(c3o2)C=CC(C)(C)O4)cc1OC | -7.4 | -0.2 | 19.5 | 10.8 | 11.2 | 1.2 | . | .
COc1ccc(NC2=NCCC(=O)N2Cc2cccs2)cc1 | 15.2 | 6.4 | 13.9 | -35.3 | 27.3 | 10.0 | . | .
Cc1ccc(C2CC(c3cccs3)=NN2C(=O)CSC2=NCCS2)cc1 (configuration not stated) | 23.2 | 2.5 | 7.0 | 13.4 | 55.3* | 16.3 | 27.5 | .
COc1ccc(-c2coc3cc4oc(=O)cc(C)c4cc23)cc1F | 6.9 | 0.9 | -9.2 | -71.4 | 71.4* | 32.6 | 46.4* | 104.8*
ClCCn1cnc2c(SCc3ccccc3)ncnc21 | -316.9 | -0.4 | 8.5 | -8.0 | . | -273.3 | . | .
CCOC(=O)c1c(C)[nH]c(C)c1C(=O)COC(=O)Cc1n[nH]c(=O)c2ccccc12 | -0.3 | 4.9 | -36.0 | -2.8 | 29.0 | 5.8 | . | .
COc1ccc(/C=C/C(=O)Nc2ccccc2C(=O)O)cc1OC | 21.6 | -1.4 | 37.6 | -12.2 | 61.7* | 12.4 | 75.8* | 131.3*
O=C(Nc1ccc(Cl)c([N+](=O)[O-])c1)c1ccc(NCCCN2CCOCC2)c([N+](=O)[O-])c1 | -9.8 | -4.0 | -17.9 | -21.4 | 97.4* | 26.4 | 23.6 | .
Cc1ccc(NC2CNC(=O)NC2=O)cc1C (configuration not stated) | 11.1 | -3.1 | 2.7 | -13.9 | . | 5.5 | . | .
COc1ccc(-c2cc3ncc(C(C)=O)c(C)n3n2)cc1 | -226.6 | 1.0 | 17.9 | -16.5 | -64.4 | -243.6 | . | .
SMILES | HIF-2a inh | ABHD5-PLIN5 inh | KKLEB cytotox | CF NFkB block | Mdm2-MdmX inh | Peg3 promoter | Mdm2-MdmX conf | Full FLuc ctr
C=CC[C@@H](CC(=O)N[C@@H](CO)Cc1ccccc1)C(=O)NC[C@@H](OC(=O)[C@@H](CC=C)Cc1ccc(F)cc1)c1ccccc1 | 7.8 | 1.9 | 7.5 | -10.3 | 52.3* | 26.4 | 9.9 | .
CC1CC1C(=O)OCC(=O)Nc1cc(S(=O)(=O)N2CCCCC2)ccc1Cl (configuration not stated) | 11.9 | -7.0 | -0.5 | 2.6 | -10.2 | 14.8 | . | .
CCCNC(=O)C1(C)CCCN(C(=O)c2cc(C)n(C(C)(C)C)n2)C1 (configuration not stated) | 1.9 | 0.0 | -8.9 | 4.9 | . | -1.6 | . | .
Cc1ccc(S(=O)(=O)CC(N)=O)cc1 | 5.3 | 0.7 | 2.3 | 11.3 | 11.2 | -4.1 | . | .
O=C(Nc1cccc(NC(=O)c2cccs2)c1)c1ccc([N+](=O)[O-])o1 | 25.1 | 2.1 | 1.0 | -18.7 | 60.6* | 54.7* | 56.5* | 44.1*
COc1ccc(CNC(=O)/C=C/c2ccc(S(=O)(=O)NCc3ccco3)cc2)cc1OC | 10.4 | 0.9 | -5.7 | 3.1 | 14.5 | 25.4 | . | .
CCNC(=S)Nc1ccc2c(c1)oc1ccccc12 | -310.9 | -5.6 | 6.0 | -10.8 | -112.4 | -265.7 | . | .
O=C(Cn1c(COc2ccccc2)nc2ccccc21)Nc1cc(Cl)ccc1Cl | 8.4 | 3.1 | -46.2 | 41.3 | 89.2* | 54.1* | 71.0* | 104.1*
COCc1cc(=O)[nH]c(Nc2nc(C)c3cc(OC)ccc3n2)n1 | . | . | . | . | 9.3 | . | . | .
CC1Cc2ccccc2N1C(=O)c1cc2c(=O)n3ccccc3nc2n1C (configuration not stated) | -44.0 | 1.1 | -9.8 | 42.3 | 53.0* | 46.1 | 10.2 | .
O=c1cc(NCCCO)c2ccccc2o1 | 15.7 | 5.9 | 13.4 | -12.9 | 5.1 | 4.8 | . | .
CCc1cc2c(COC(=O)CCNS(=O)(=O)c3cccc(C(F)(F)F)c3)cc(=O)oc2cc1O | -12.3 | -1.6 | -9.6 | 24.1 | 82.7* | 22.5 | -11.5 | .
CCCCCn1c(=N)n(CC(O)COc2ccccc2OC)c2ccccc21 (configuration not stated) | -13.9 | -1.0 | -11.3 | -5.4 | 60.6*! | 43.0 | 27.9 | .
CC(C)Cc1ccc(CN2CCCC(NC(=O)c3cnc4ccccn4c3=O)C2)cc1 (configuration not stated) | 36.2 | 0.2 | 0.3 | -80.0 | 60.0* | 27.1 | 19.6 | .
O=C1[C@H]2[C@@H](c3ccc(F)cc3)N3C(=O)N(c4ccc(Br)cc4)C(=O)[C@@]3(Cc3ccccc3)[C@H]2C(=O)N1C1CCCCC1 | -2.6 | -7.3 | -4.3 | 13.1 | 83.6* | 17.6 | 93.9* | 26.6
